16 compounds from PubChem BioAssay (NCATS) can be followed below.

The structures appear in SMILES notation. Inconclusive results are not listed. Entries that show only a call come without a potency. The source made the active and inactive calls. Calls follow the shape of the dose curve; as a rule, active = well fitted activation curve with a large enough effect; inconclusive = small, poorly fitted or top-dose-only effect; inactive = flat fitted curve, though single readings scatter.

A short description of the assay: qHTS for Activators of Parkin Expression: LOPAC Validation Assay (NLuc Reporter) (AID 720572). The settings on record: Parkin promoter NanoLuc reporter cells, luminescence; series mostly up to 46.1 µM. The essentials: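 Cells harboring the Parkin-promoter coincidence reporter were treated for 24 h at seven concentrations. NLuc output was measured sequentially after the FLuc channel and scaled between DMSO and positive control values.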
Turning to `CCCCC/C=C\CC(O)/C=C/c1cccc(CC(O)CCCCO)n1` (stereo unspecified), the Potency entry was “inactive”. As for `Cc1ccc(S(=O)(=O)/C=C/C#N)cc1`, the entry is “inactive”; as for `Oc1ccc(C2CNCc3sccc32)cc1O` (stereo unspecified), “inactive”. To `CN1CCc2cc(O)c(O)cc2C(c2ccccc2)C1` (stereo unspecified) belongs “inactive”; to `N.N.N.N.N.N.N.N.N.N.N.N.N.N.O.O.[Ru+4].[Ru+5].[Ru+5]`, “inactive”; to `C=CC(=O)c1ccc(CCCCCC)cc1`, “inactive”.

As for `CCN1/C(=C/C(C)=O)Sc2ccc(OC)cc21`, the Potency entry was “inactive”. For the compound `C[N+](C)(C)CC(=O)[O-]`, the Potency result was “inactive”.

Consider `CCCn1c(=O)c2[nH]c(-c3ccc(OCC(=O)NCCN)cc3)nc2n(CCC)c1=O`, for which the Potency result is “inactive”. Take `O=[N+]([O-])c1ccc2c(c1)S(=O)(=O)C=C2`: the Potency result is “inactive”. As for `NCCSSCCN`, the entry is “inactive”; as for `C=CC(N)CCC(=O)O` (stereo unspecified), “inactive”; as for `COc1cc2nc(N3CCN(C(=O)OCc4ccccc4)C(C(=O)NC(C)(C)C)C3)nc(N)c2cc1OC` (stereo unspecified), “inactive”. To `CC(C)ON([C@@H](C(=O)NO)C(C)C)S(=O)(=O)c1ccc(-c2ccccc2)cc1` belongs “inactive”. As for `O=C1C(SCCO)=C(SCCO)C(=O)c2ccccc21`, the entry is “inactive”; as for `CC(C)(C)c1ccc(S(=O)(=O)/C=C/C#N)cc1`, “inactive”.
